Data: PubChem BioAssay (NCATS)
Results filed as inconclusive are left out. Activity calls are given as the source filed them. Unless noted, calls follow the shape of the dose curve; as a rule, active = well fitted curve in the direction sought with a large enough effect; inconclusive = small, poorly fitted or top-dose-only effect, or another doubt; inactive = no such curve, though single readings can be large; an effect the other way counts as inactive or inconclusive.

Tests used:
[1] = S16 Schwann cell viability assay (CellTiter-Glo assay) (AID 624031);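 also: native untransfected S16 rat Schwann cells; cellular ATP luminescence as a viability measure; nearly all actives have a fitted effect of over 70% in size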
Procedure, shortened: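 Cells were seeded at 500-750 per well in phenol red-free DMEM with 10% FBS and left overnight. Compounds or DMSO were pinned in, incubation ran 24 h at 37 °C/5% CO2, then CellTiter-Glo reagent was added and luminescence measured.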

[2] = S16 Schwann cell PMP22 intronic element beta-lactamase assay (AID 624044; calls by dose curve; also: nearly all actives have a fitted effect of over 15% in size)
Procedure, shortened: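 Rat S16 Schwann cells with beta-Lac driven by a PMP22 intronic element, compound-treated 24 h at 37 °C. LiveBLAzer FRET B/G read: 460 nm normalized to potassium clavulanate vs DMSO; 535 nm FRET as viability; concentration-effect curves classified.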

CP211 = experiment: qHTS profiling for inhibitors of Plasmodium falciparum proliferation (AID 504749); also: nearly all actives have a fitted effect of over 60% in size; also: potency is read from the fitted curve at half-maximal effect; conditions: P. falciparum in erythrocytes, SYBR Green DNA, 72 h; series mostly up to 12.8 µM
Procedure, shortened: (§1)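 Parasite proliferation within erythrocytes, 72 h exposure. Endpoint: SYBR Green I fluorescence after overnight lysis at room temperature. Controls: 0.29 uM artemisinin, DMSO.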

CP256 = experiment: as above; conditions: P. falciparum in erythrocytes, SYBR Green DNA, 72 h; series mostly up to 12.8 µM
Procedure, shortened: as §1

CP297 = experiment: as above; conditions: P. falciparum in erythrocytes, SYBR Green DNA, 72 h; series mostly up to 12.8 µM
Procedure, shortened: as §1

CP325 = experiment: as above; conditions: P. falciparum in erythrocytes, SYBR Green DNA, 72 h; series mostly up to 12.8 µM
Procedure, shortened: as §1

DIV17 = experiment: as above; conditions: P. falciparum in erythrocytes, SYBR Green DNA, 72 h; series mostly up to 12.8 µM
Procedure, shortened: as §1

FAB9 = experiment: as above; conditions: P. falciparum in erythrocytes, SYBR Green DNA, 72 h; series mostly up to 12.8 µM
Procedure, shortened: as §1

ICS = experiment: as above; conditions: P. falciparum in erythrocytes, SYBR Green DNA, 72 h; series mostly up to 12.8 µM
Procedure, shortened: as §1

JCK = experiment: as above; conditions: P. falciparum in erythrocytes, SYBR Green DNA, 72 h; series mostly up to 12.8 µM
Procedure, shortened: as §1

PC15 = experiment: as above; conditions: P. falciparum in erythrocytes, SYBR Green DNA, 72 h; series mostly up to 12.8 µM
Procedure, shortened: as §1

SC27B = experiment: as above; conditions: P. falciparum in erythrocytes, SYBR Green DNA, 72 h; series mostly up to 12.8 µM
Procedure, shortened: as §1

W2 = experiment: as above; conditions: P. falciparum in erythrocytes, SYBR Green DNA, 72 h; series mostly up to 12.8 µM
Procedure, shortened: as §1

[3] = molecular target: Rap guanine nucleotide exchange factor 3 (Homo sapiens) (UniProt O95398); experiment: Counterscreen qHTS for agonist of cAMP-regulated guanine nucleotide exchange factor 3 (EPAC1) (AID 1645889); also: nearly all actives have a fitted effect of over 40% in size
Procedure, shortened: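 Measured: fluorescence of BODIPY-GDP bound to Rap1B, which falls as exchange proceeds. Conditions include 50 uM competing GDP, 5 and 30 min reads, and a later cAMP challenge for antagonist detection.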

[4] = qHTS Assay for Modulators of Human Peripheral Myelin Protein 22 (PMP22) Expression/Activity (AID 1967; active = well fitted curve in the direction sought with a large enough effect in the signal ratio; the % refers to the signal ratio)
Procedure, shortened: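 Readout is the corrected green/red luminescence ratio after 24 h compound exposure, normalised to untreated cells (0%). Engineered MSC80 mouse Schwann cells express green luciferase from the mouse Pmp22 promoter and red luciferase from EF-alpha as internal control.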

Measured: Potency

COc1cc(/C=C/C(=O)/C=C(O)/C=C/c2ccc(O)c(OC)c2)ccc1O
active: CP297 15.1 µM | DIV17 12 µM | ICS 10 µM | W2 15.1 µM
inactive: [1] | [2] | CP211 | CP256 | CP325 | FAB9 | JCK | PC15 | SC27B

COc1ccc(-c2cc(=O)c3c(OC)c(OC)c(OC)c(OC)c3o2)cc1
inactive: [3]

Nc1ncnc2c1ncn2[C@@H]1O[C@H](COP(=O)(O)OP(=O)(O)OP(=O)(O)OP(=O)(O)OC[C@@H]2O[C@H](n3cnc4c(N)ncnc43)[C@@H](O)[C@@H]2O)[C@H](O)[C@H]1O
inactive: [4]
